According to paper PMC5540273 (PLoS ONE, 2017):

What was measured:
Conditions in all cases: concentration: 1 μM, replicates: in singlicate; n = 1
CHEK1 = test system: CHEK1
CHEK2 = test system: CHEK2
CIT = test system: CIT
CLK1 = test system: CLK1
CLK2 = test system: CLK2
CLK3 = test system: CLK3
CLK4 = test system: CLK4
CSF1R-autoinhibited = test system: CSF1R-autoinhibited
CSF1R = test system: CSF1R
CSK = test system: CSK
CSNK1A1L = test system: CSNK1A1L
CSNK1A1 = test system: CSNK1A1
CSNK1D = test system: CSNK1D
CSNK1E = test system: CSNK1E
CSNK1G1 = test system: CSNK1G1
CSNK1G2 = test system: CSNK1G2
CSNK1G3 = test system: CSNK1G3
CSNK2A1 = test system: CSNK2A1
CSNK2A2 = test system: CSNK2A2
CTK = test system: T1, CTK
T1 construct: gene MATK
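Further: KINOMEscan kinase panel screen.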

Structure (SMILES)	%Inh (CHEK1) [%]	%Inh (CHEK2) [%]	%Inh (CIT) [%]	%Inh (CLK1) [%]	%Inh (CLK2) [%]	%Inh (CLK3) [%]	%Inh (CLK4) [%]	%Inh (CSF1R-autoinhibited) [%]	%Inh (CSF1R) [%]	%Inh (CSK) [%]	%Inh (CSNK1A1L) [%]	%Inh (CSNK1A1) [%]	%Inh (CSNK1D) [%]	%Inh (CSNK1E) [%]	%Inh (CSNK1G1) [%]	%Inh (CSNK1G2) [%]	%Inh (CSNK1G3) [%]	%Inh (CSNK2A1) [%]	%Inh (CSNK2A2) [%]	%Inh (CTK) [%]
N#Cc1c(N2CCOCC2)sc(-c2ccn[nH]2)c1-c1ccc(Cl)cc1	15	15	24	6	0	16	0	8	34	17	0	17	0	15	0	0	10	34	14	3
Fc1ccc(-c2nn3c(OCC(F)(F)F)cccc3c2-c2ccncc2)cc1 [GW514784]	0	30	99.1	2	0	0	0	36	0	0	35	92.9	96.4	99	0	0	16	0	0	0
COc1cc(Nc2nccc(N3CCC(NC(=O)c4cccc(NC(C)=O)c4)C3)n2)cc(OC)c1OC (stereo not drawn) [GSK1379754]	0	19	23	10	3	0	13	0	38	0	4	6	0	0	4	0	8	17	65	0
CN(C1=C(c2ccccc2)C(=O)NC1=O)c1ccccc1 [SB-334860]	0	16	37	24	12	0	6	0	18	6	0	0	19	17	7	0	22	1	21	0
O=C(c1ccc(-c2cc(-c3c[nH]nc3-c3ccccn3)ccn2)cc1)N1CCOCC1 [GW812171]	0	0	0	0	0	0	0	12	16	51	0	32	49	17	19	0	0	0	0	49
CN1c2ccc(NCc3ccc(F)cc3)cc2-c2c(cnn2C)S1(=O)=O	0	0	0	0	0	0	0	1	0	0	0	0	2	3	0	0	0	0	0	0
c1ccc(-c2n[nH]cc2-c2ccnc3ccccc23)nc1 [GW271431]	5	0	41	28	7	55	20	11	6	0	19	38	60	69	20	0	24	0	23	0
COc1ccc(COc2cc(-n3cnc4ccccc43)sc2C(N)=O)cc1 [GSK1024304]	0	0	29	27	48	17	12	0	4	0	13	0	0	30	11	5	22	4	13	0
NS(=O)(=O)CCc1cccc(Nc2nccc(-c3c(-c4cccc(NC(=O)c5c(F)cccc5F)c4)nn4ccccc34)n2)c1 [GSK336735]	4	0	53	27	10	100	21	21	99.7	97.5	7	0	33	90.4	14	5	19	9	9	0
c1ccc(-c2cc(-c3c[nH]nc3-c3ccccn3)ccn2)cc1 [GW576604]	0	6	27	5	12	0	11	26	0	0	0	0	38	15	0	1	3	0	15	0
Cc1nnc(-c2ccc(C)c(-c3ccc(C(=O)Nc4ccc(NS(C)(=O)=O)cc4)cc3)c2)o1 [GW702865]	0	30	7	2	0	2	0	37	1	0	0	0	14	0	0	15	17	0	15	0
CCCCCc1nc2c(N)ncnc2n1CCCCC [SKF-97255]	0	0	9	24	14	3	17	0	17	0	0	14	0	3	0	0	6	0	28	0
O=C(Nc1cccc(-c2nn3ncccc3c2-c2ccnc(Nc3cccc(C(F)(F)F)c3)n2)c1)c1c(F)cccc1F [GSK299495]	5	0	0	18	100	0	25	8	98.1	88	24	0	12	82	0	0	18	0	0	0
[2H]C([2H])(c1cccc(C(F)(F)F)c1C)n1ccn2c(=O)nc(N3CCOCC3)cc12 [GSK2336394]	0	0	11	20	0	14	12	0	0	0	16	0	19	12	9	0	19	0	0	0
COc1cc2c(cc1OC[C@@H](O)CO)ncc1c3ccc(C#N)cc3[nH]c21	7	48	94.8	89	88	2	89	96.6	44	1	0	9	0	0	0	0	0	81	93.9	18
CN1c2ccc(CNc3ccc(F)cc3)cc2-c2c(cnn2C)S1(=O)=O	0	0	1	0	11	0	17	1	0	0	0	1	0	0	0	0	0	0	0	0
NS(=O)(=O)c1cccc(-c2ccc3ncc(N4CCOCC4)nc3c2)c1 [GSK1535721]	0	37	7	11	12	0	18	8	0	0	0	0	16	0	12	0	19	4	18	0
Cc1cn2c(=O)cc(N3CCOCC3)nc2n1Cc1cccc(Cl)c1Cl [GSK2334006]	25	0	17	35	0	11	26	0	5	0	29	48	43	45	17	6	26	11	18	0
O=C(NCCCN1CCOCC1)c1cccc(Nc2nccc(Nc3ccc(Oc4ccccc4)cc3)n2)c1 [GW663929]	9	40	9	22	28	0	11	9	33	88	0	0	3	0	18	0	11	10	21	11
CNc1ncnc2[nH]ncc12 [SKF-18355]	0	0	9	19	8	9	0	0	0	0	0	14	0	32	0	0	11	0	3	18
CC(=O)Nc1ccc(COc2ccc(Nc3ccnc4cc(-c5ccccn5)ccc34)cc2)cc1.Cl [GW440148]	1	29	20	35	0	0	0	32	99.3	36	0	0	24	33	9	0	29	5	11	3
